A short description of assay [1]: qHTS RealTime-Glo MT Cell Viability Assay in HepG2 cells - 24 hour (AID 1224867). Further: nearly all actives have a fitted effect of over 50% in size. The procedure, abridged:
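HepG2 suspension premixed with RealTime-Glo reagents is plated at 600 cells per well and left 5 h at 37 C/5% CO2. Compounds in DMSO then go in, and bioluminescence reflecting viable cell number is recorded over 40 h.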
In general terms: Quantitative high-throughput screening tests each substance at several concentrations.

Assay [2] can be described thus: qHTS RealTime-Glo MT Cell Viability Assay in HEK293 cells - 32 hour (AID 1224868). Further: top concentration of the series differs between compounds; nearly all actives have a fitted effect of over 50% in size. The procedure, abridged: (§1)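 Reads taken at 0, 8, 16, 24, 32 and 40 h from the same wells. HEK293 cells (600/well) carried RealTime-Glo reagents from seeding, with compound added after a 5 h settle at 37 C.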
Assay [3] in a line: A CellTox Green Cytotoxicity Assay to monitor cytotoxicity in HEK293 cells - 0 hour (AID 1224869). Further: nearly all actives have a fitted effect of over 50% in size. In short, it runs like this: (§2)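 Each value comes from one timepoint of a single continuous run in which HEK293 cells with CellTox Green were exposed to compound for up to 40 h at 37 C, dye fluorescence rising with cell death.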
Assay [4] is described as follows: A CellTox Green Cytotoxicity Assay to monitor cytotoxicity in HEK293 cells - 40 hour (AID 1224871). Further: nearly all actives have a fitted effect of over 45% in size. The procedure, abridged:
as §2

The nature of assay [5]: qHTS RealTime-Glo MT Cell Viability Assay in HEK293 cells - 16 hour (AID 1224872). Further: top concentration of the series differs between compounds; nearly all actives have a fitted effect of over 50% in size. The procedure, abridged: as §1
The nature of assay [6]: qHTS RealTime-Glo MT Cell Viability Assay in HepG2 cells - 8 hour (AID 1224873). Further: nearly all actives have a fitted effect of over 55% in size. In short, it runs like this: (§3)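 HepG2 cells (600/well) mixed with RealTime-Glo MT reagent, settled 5 h at 37 C/5% CO2 before compound addition. Nonlytic NanoLuc luminescence from viable-cell prosubstrate reduction read repeatedly during 40 h treatment at 37 C.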
The nature of assay [7]: qHTS RealTime-Glo MT Cell Viability Assay in HEK293 cells - 40 hour (AID 1224874). Further: nearly all actives have a fitted effect of over 50% in size. Particulars: RealTime-Glo luminescence; max response: active compounds read low. The procedure, abridged: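 qHTS format; HEK293 cells with NanoLuc/prosubstrate reagent, 37 C/5% CO2 for 5 h pre-dosing; compounds 23 nL in DMSO; luminescence at each time point reflects viable cells.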
Assay [8] can be described thus: A CellTox Green Cytotoxicity Assay to monitor cytotoxicity in HEK293 cells - 24 hour (AID 1224875). Further: nearly all actives have a fitted effect of over 45% in size. Further: potency means the concentration at half of the fitted maximal effect. In short, it runs like this:
as §2

The nature of assay [9]: A CellTox Green Cytotoxicity Assay to monitor cytotoxicity in HepG2 cells - 16 hour (AID 1224876). Further: nearly all actives have a fitted effect of over 45% in size. In short, it runs like this:
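Continuous culture of HepG2 cells with a membrane-impermeant DNA dye; rising fluorescence marks dead cells. Compound exposure lasted up to 40 h at 37 C, with reads every 8 h from 0 h.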

Assay [10] can be described thus: qHTS RealTime-Glo MT Cell Viability Assay in HepG2 cells - 40 hour (AID 1224870). Further: nearly all actives have a fitted effect of over 50% in size. In short, it runs like this: as §3

Values without a mark were called inactive. Results filed as inconclusive are left out. Activity calls are given as the source filed them. The call rests on the fitted dose curve; in most records, active means well fitted curve in the direction sought with a large enough effect in the repeat runs; inconclusive means weak or mixed curves; inactive means no such curve, though single readings can be large; an effect the other way counts as inactive or inconclusive.
On the % scale 0 is the no-effect control and ±100 the full control effect.

Turning to `C[C@]12CCC(=O)C=C1CC[C@H]1[C@@H]3CC[C@](O)(C(=O)CO)[C@@]3(C)C[C@H](O)[C@@]12F`, the compound was classed as inactive in [1] and in [6]. Besides, the Potency entry in assay [2], in assay [3], in [4], in [5], in assay [8] and in [9] was “inactive” each time. For the same compound, the max response in assay [7] was -26.1%.

`CC(=O)Nc1ccc(OC(=O)c2ccccc2OC(C)=O)cc1`: the result in [1], in [10] and in assay [6] was inactive. The Potency entry in assay [2], in [3], in assay [5] and in assay [9] was “inactive” each time. In addition, the max response in assay [7] is 3.46%.

Turning to `CCCCCCCCCCCCCCC(=O)NC(CO)CCCCCCCCCCCCCC` (stereo unspecified), the outcome in [1] and in [6] was inactive. Also, the Potency result in assay [2], in assay [3], in [5] and in [9] was “inactive” each time. Also, the max response in assay [7] was 5.76%.

For the compound `CC(=O)CCC1=C(C)CCCC1(C)C`, the call in assay [1] and in assay [6] was inactive. Also, the Potency entry in assay [2], in assay [3] and in [5] was “inactive” throughout. Moreover, in [7], the max response was -7.96%.

In the case of `CC(C)CO`, the call in assay [1] and in assay [6] was inactive. Also, the Potency entry in [2], in assay [3], in assay [5] and in [9] was “inactive” in each case. Besides, the max response in assay [7] is -4.29%.

Consider `c1ccc2c(CC3=NCCN3)cccc2c1`, for which the compound was classed as inactive in [1], in assay [10] and in assay [6]. The Potency result in assay [2], in assay [3], in assay [8] and in [9] was “inactive” throughout. In addition, the max response in assay [7] was -13.3%.

Regarding `CCCC(=O)OC/C=C(\C)CCC=C(C)C`, the compound was called inactive in assay [1] and in assay [6]. The Potency entry in assay [2], in assay [3], in [5] and in assay [9] was “inactive” throughout. Besides, the max response in assay [7] is 10.7%. For the same compound, the Potency in [8] was 54.9 µM (active).

With `CCO`, the call in assay [1], in [10] and in [6] was inactive. Besides, the Potency entry in assay [2], in [3], in assay [5], in [8] and in assay [9] was “inactive” each time. In addition, the max response in assay [7] is 0.927%.

In the case of `Nc1nc(-c2ccccc2)c(Br)c(=O)[nH]1`, the outcome in [1], in assay [10] and in assay [6] was inactive. The Potency entry in [2], in [3], in assay [8] and in assay [9] was “inactive” each time. The max response in [7] is -3.06%.

With `CCCCCCCCCCCCCCCCCC#N`, the result in [1] and in assay [6] was inactive. Besides, the Potency result in assay [2], in [3], in [4] and in assay [8] was “inactive” each time. Further, in assay [7], the max response was -5.42%.

With `OC[C@H]1O[C@@H](O[C@@H]2[C@@H](CO)O[C@](O)(CO)[C@H]2O)[C@H](O)[C@@H](O)[C@H]1O`, the call in assay [1] and in assay [6] was inactive. Moreover, the Potency result in assay [2], in assay [3], in [4], in [5], in [8] and in assay [9] was “inactive” each time. The max response in assay [7] is 1.5%.

As for `CCOc1cccc(N)c1`, the compound was classed as inactive in assay [1] and in assay [6]. Also, the Potency result in [2], in assay [3], in assay [4], in assay [5], in [8] and in [9] was “inactive” in each case. The max response in assay [7] was 2.76%.

As to `CCCCCC/C=C/C(=O)OC`, the compound was classed as inactive in assay [1] and in assay [6]. Besides, the Potency result in assay [2], in [3] and in assay [5] was “inactive” throughout.

For `c1ccc(-c2nn[nH]n2)cc1`, the outcome in assay [1] and in [6] was inactive. In addition, the Potency result in [2], in [3], in assay [4], in assay [5], in assay [8] and in assay [9] was “inactive” each time. The max response in assay [7] is 6%.

On to `C/C=C(\C)C(C)=O`, for which the compound was called inactive in assay [1] and in assay [6]. The Potency entry in assay [2], in [3], in [4], in assay [5], in [8] and in [9] was “inactive” throughout. Further, the max response in [7] is 0.603%.

On to `CC1CC(=O)CC(C)(C)C1` (stereo unspecified), for which the compound was classed as inactive in assay [1] and in [6]. In addition, the Potency result in assay [2], in assay [3], in assay [4] and in assay [9] was “inactive” in each case. In assay [7], the max response is -1.21%.

As to `CC1=C(C(=O)O)N2C(=O)[C@@H](NC(=O)[C@H](N)c3ccccc3)[C@H]2SC1`, the result in assay [1], in assay [10] and in assay [6] was inactive. Moreover, the Potency result in assay [2], in [3], in assay [8] and in assay [9] was “inactive” each time. Moreover, in [7], the max response was 0.975%.

On to `CC1c2ccccc2CN1NC(=O)c1ccc(Cl)c(S(N)(=O)=O)c1` (stereo unspecified), for which the call in assay [1], in assay [10] and in assay [6] was inactive. Besides, the Potency entry in assay [2], in assay [3], in [8] and in assay [9] was “inactive” in each case. Besides, the max response in [7] was -0.0255%.

`NCCOCCN`: the outcome in assay [1] and in assay [6] was inactive. Besides, the Potency result in assay [2], in [3], in assay [5], in assay [8] and in [9] was “inactive” in each case. In addition, the max response in assay [7] was 1.68%.

As for `CO[C@@]1(NC(=O)Cc2cccs2)C(=O)N2C(C(=O)O)=C(COC(N)=O)CS[C@@H]21`, the call in assay [1] and in assay [6] was inactive. In addition, the Potency entry in [2], in [3], in assay [5], in [8] and in [9] was “inactive” in each case. The max response in assay [7] is 0.152%.

`CC(=O)O[C@H]1C[C@@H]2CC[C@@]1(C)C2(C)C`: the compound was classed as inactive in [1] and in assay [6]. Also, the Potency result in assay [2], in assay [3], in assay [4], in [5] and in assay [9] was “inactive” in each case. Besides, the max response in assay [7] is 4.28%.

Take `CO/N=C(/C(=O)N[C@@H]1C(=O)N2C(C(=O)[O-])=C(C[n+]3ccn4ncccc43)CS[C@H]12)c1nsc(N)n1`: the compound was called inactive in assay [1] and in assay [6]. For the same compound, the Potency entry in assay [2], in assay [3], in [4], in assay [5], in assay [8] and in [9] was “inactive” each time. The max response in assay [7] was 6.83%.

As for `C=CCN1C[C@H](C(=O)N(CCCN(C)C)C(=O)NCC)C[C@@H]2c3cccc4[nH]cc(c34)C[C@H]21`, the call in assay [1] and in assay [6] was inactive. The Potency entry in assay [2], in [3], in assay [4], in [5], in assay [8] and in [9] was “inactive” in each case. Moreover, the max response in assay [7] was 0.226%.

For the compound `Cc1ccc(C(C)NC(=O)[C@@H](NC(=O)OC(C)C)C(C)C)cc1` (stereo partly specified), the compound was called inactive in [1] and in assay [6]. Also, the Potency result in assay [2], in [3], in assay [5], in [8] and in assay [9] was “inactive” each time. In addition, in assay [7], the max response is -6.73%.

The values above are taken from PubChem BioAssay (Tox21).
